PPARg SRC-2 ag: promotes SRC-2 coactivator recruitment by human PPARgamma | activation, % at 8 µM | PPARgamma LBD-SRC-2 recruitment, biochemical | 0.34% of 200,000 active | P37231; in the data active means activation above about 22%;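 further: 0% = vehicle and 100% = reference agonist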
Target sequence (P37231 whole entry, looked up, the tested form may be a part): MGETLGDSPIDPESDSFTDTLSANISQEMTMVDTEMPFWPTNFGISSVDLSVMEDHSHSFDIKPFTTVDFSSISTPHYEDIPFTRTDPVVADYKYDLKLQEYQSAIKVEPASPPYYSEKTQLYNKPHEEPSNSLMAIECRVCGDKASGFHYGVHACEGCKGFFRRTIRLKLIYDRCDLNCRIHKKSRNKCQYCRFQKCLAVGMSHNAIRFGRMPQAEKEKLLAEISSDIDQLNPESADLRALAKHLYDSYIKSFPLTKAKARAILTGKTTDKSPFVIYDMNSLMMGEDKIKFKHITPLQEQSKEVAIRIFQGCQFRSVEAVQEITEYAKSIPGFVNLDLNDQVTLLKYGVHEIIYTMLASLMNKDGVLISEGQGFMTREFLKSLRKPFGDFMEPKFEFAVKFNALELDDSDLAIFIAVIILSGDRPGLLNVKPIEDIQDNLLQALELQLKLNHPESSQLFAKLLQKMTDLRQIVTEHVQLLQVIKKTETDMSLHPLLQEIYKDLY
TR-FRET SRC-2 ct: flags TR-FRET format artefacts in PPARgamma SRC-2 recruitment agonist screen. 0.4% of 200,000 active. AID 1049. TR-FRET artefact counter-screen; stronger effect = higher value. TR-FRET ratio at 8 µM
PPARg SRC-1 ag: agonists of human PPARgamma SRC-1 coactivator recruitment; P37231; PPARgamma-SRC-1 coactivator recruitment biochemical assay; activation, % at 8 µM; 0.41% of 200,000 active; AID 631; in the data active means activation above about 19%;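 further: 0% = DMSO and 100% = reference agonist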
PPARg SRC3 recr: agonists of human PPARgamma SRC-3 coactivator recruitment; biochemical PPARgamma/SRC-3 coactivator recruitment assay; P37231; 0.26% of 200,000 active; activation, % at 8 µM; in the data active means activation above about 23%;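 further: 0% = DMSO and 100% = reference agonist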
SRC3 TRFRET art: TR-FRET artefact, counter-screen to PPARgamma/SRC-3 agonist assay; PPARgamma/SRC-3 format; stronger effect = higher value; 0.39% of 99,000 active; TR-FRET ratio at 8 µM
SRC1 TRFRET art: counter-screen for PPARgamma SRC-1 recruitment agonists: TR-FRET artefact | TR-FRET detection artefact counter-screen, emission ratio; stronger effect = higher value | TR-FRET ratio at 8 µM | AID 1051 | 0.34% of 99,000 active; in the data active means TR-FRET ratio above about 2300
The depositor's hits bear a star; . = no result shown. Only some compounds are listed: those with a hit (about 0.9% of all), similar ones and a draw of the others. Unless noted, no stated cut-off is given here; in the data, active means TR-FRET ratio above about 2000; inactive means the rest.

SMILES | PPARg SRC-2 ag | TR-FRET SRC-2 ct | PPARg SRC-1 ag | PPARg SRC3 recr | SRC3 TRFRET art | SRC1 TRFRET art
COC(=O)[C@@]1(Cc2ccc(OC)cc2)[C@H]2c3cc(C(=O)N(C)C)n(CCc4ccc(OC)c(Br)c4)c3C[C@H]2CN1C(=O)c1ccccc1 | 3.7 | 1518 | -0.1 | -0.9 | 1446 | 1504
NC(=O)c1ncc(C(F)(F)F)cc1Oc1cccnc1 | 3.7 | 1655 | 5.7 | 3.3 | 1553 | 1688
O=C(O)c1cc(-c2ccco2)nc2ccc(Br)cc12 | 21.6 | 2007* | 18.1 | 15.5 | 2104* | 2318*
COc1ccc(C(=O)Nc2ccc(N3CCN(C(=O)C(C)C)CC3)cc2)cc1[N+](=O)[O-] | 5.2 | 1594 | -4.9 | 4.8 | 1577 | 2004
COc1ccc(NC(=O)COC(=O)c2cccc(S(=O)(=O)N(C)C)c2)cc1 | -2.9 | 1513 | 24.1* | 1.5 | 1754 | 2141
O=C(COc1ccccc1)Nc1nc(-c2ccc(S(=O)(=O)N3CCOCC3)cc2)cs1 | 11.6 | 2563* | 16.4 | 19.0 | . | .
CCOCCn1c(=NC(=O)c2cc(Cl)sc2Cl)sc2cc(S(N)(=O)=O)ccc21 | -2.3 | 1600 | 6.7 | 29.5* | 4758* | 1763
O=C(c1cc2sccc2n1Cc1ccc(F)cc1)N1CCN(c2nc3ccccc3s2)CC1 | 7.5 | 2655* | 7.8 | -3.4 | . | .
CCn1c(SCC(=O)Nc2ccc(Cl)cc2)nc2nc3c(cc2c1=O)CCCC3 | 68.0* | 2837* | 0.0 | 3.9 | 1898 | 1677
COc1ccccc1OCC(=O)Nc1nc(-c2ccc(S(=O)(=O)N3CCOCC3)cc2)cs1 | 1.2 | 2294* | -1.9 | -9.8 | . | .
Cc1ccc(-c2[nH]c(=S)[nH]c(=O)c2C#N)cc1 | -4.0 | 2179* | -18.3 | 17.8 | 2293* | 2571*
O=C(c1cc(COc2ccc(F)cc2Cl)on1)N1CCCC(OCc2cccnc2)C1 (configuration not stated) | 39.5* | 2120* | 3.6 | 3.8 | 1623 | 1769
COCCNc1ccc([N+](=O)[O-])cc1C(=O)Nc1cccc(C)n1 | 5.2 | 1477 | 1.7 | 2.5 | 1481 | 1857
COc1ccc(-c2csc3nc(C)nc(N4CCN(c5ccc(C(C)=O)cc5)CC4)c23)cc1OC | -0.5 | 1584 | 1.9 | 0.5 | 2053* | 1874
CCCCOC(=O)CCNc1n[nH]c(=O)[nH]c1=O | -1.0 | 1395 | 0.6 | -3.9 | 1615 | 1708
Cc1ccc(NC(=O)COc2ccc(S(=O)(=O)N3CCOCC3)cc2)cc1 | -0.3 | 1498 | -9.6 | -10.2 | . | .
COc1ccc(C2CC(c3cccs3)=NN2C(=O)COC(=O)C2CCCCC2)cc1OC (configuration not stated) | 8.8 | 1638 | 3.2 | 6.0 | 1612 | 2074
N#Cc1cc2c(nc1SCc1ccccc1)CCCC2 | 2.3 | 1574 | 7.0 | 1.1 | 1643 | 2031
Cc1ccccc1N/C=C/C(=C(C#N)C#N)N(C)C | -0.2 | 1459 | -1.3 | 4.7 | . | .
Cn1cccc1-c1nc2ccc(NC(=O)c3ccccc3)cc2[nH]1 | 26.0* | 1614 | 0.7 | 7.1 | . | .
CCN(C(=O)c1cccs1)c1nc(-c2ccc(OC)cc2)cs1 | 6.0 | 1836 | 5.8 | -0.2 | 2437* | 2224
CNC(=S)N1N=C(c2ccc(OC)cc2)CC1c1ccc(N(C)C)cc1 (configuration not stated) | 4.6 | 1566 | -2.2 | 12.9 | . | .
Cc1ccc(-n2cccn2)c(CN2CCC(CO)(CCc3ccccc3)CC2)c1 | 4.8 | 1385 | 0.4 | 6.2 | 1604 | 1788
CCN(CC)S(=O)(=O)c1cc(Cl)ccc1OC | 1.8 | 1734 | 6.1 | 3.2 | 1501 | 1821
N/C(=N\OC(=O)COc1ccc2ccccc2c1)c1cccnc1 | 6.1 | 1598 | 2.6 | 4.5 | 1744 | 1725
SMILES | PPARg SRC-2 ag | TR-FRET SRC-2 ct | PPARg SRC-1 ag | PPARg SRC3 recr | SRC3 TRFRET art | SRC1 TRFRET art
COc1ccc(-c2c[n+]3c4n2CCCCC4=C(c2ccccc2)C3)cc1 | 3.2 | 1464 | -4.6 | -0.8 | . | .
O=S(=O)(/C=C/c1ccccc1)N1CCN(c2nc(-c3cccnc3)nc3ccccc23)CC1 | 7.1 | 1899 | 5.3 | 7.4 | 2270* | 2657*
O=C(CSc1nc2cc(Cl)ccc2s1)c1cc2ccccc2o1 | 8.0 | 2199* | 2.9 | 1.4 | . | .
CCOC(=O)c1c(NC(=O)Cc2cccs2)sc(C(=O)NC2CCCC2)c1C | 2.4 | 1550 | 1.3 | 34.5* | . | .
O=C(Cc1sc(-c2ccccc2Cl)nc1-c1ccccc1)Nc1ccccc1 | 5.5 | 1609 | 75.3* | 0.9 | . | .
CCc1ccc(N/C(N)=N/c2nc(CSc3ccccn3)cc(=O)[nH]2)cc1 | 16.8 | 1924 | 5.3 | 5.3 | 2114* | 2062
CCOc1ccccc1Nc1nnc(SCC(=O)Nc2nc(-c3ccc(OC)cc3)cs2)s1 | 6.6 | 2038* | 5.6 | 6.5 | 1775 | 2149
CC1(CCC#N)N=C(SCCC#N)N(c2ccccc2)C1=O (configuration not stated) | 7.9 | 1990* | 2.4 | 1.5 | . | .
O=C(NNC(=O)c1cccnc1)Nc1cccc(Cl)c1Cl | -9.9 | 1517 | -4.7 | -0.3 | 1462 | 1973
CCN(CC)c1ccc(NC(=O)c2ccccc2Br)cc1S(=O)(=O)Nc1ccccc1OC | -0.5 | 1301 | -6.9 | -4.1 | 1617 | 1698
CCCCC(CC)c1nnc(NC(=O)c2cccs2)s1 (configuration not stated) | 22.1* | 1818 | -1.9 | 5.6 | 1670 | 1873
O=C(/C=C/c1ccc(Br)cc1)c1ccc(NC(=O)c2ccco2)cc1 | 0.6 | 5699* | 3.5 | 5.7 | 14077* | 2646*
CCc1cc2c(=O)c(-c3nc(C)cs3)coc2cc1OC(C)C(=O)NCCO (configuration not stated) | 24.8* | 2120* | 138.3* | 3.4 | 1621 | 5866*
O=C(COc1ccccc1-c1ccccc1)NCc1ccco1 | 2.9 | 1456 | 53.7* | -5.2 | 1556 | 4796*
O=C(O)c1cc(-c2cccs2)nn1-c1cccc(Cl)c1 | -3.7 | 1488 | 5.7 | 3.8 | 1777 | 1898
COc1ccc(C(=O)N=c2sc3ccccc3n2C)cc1OC | -2.4 | 1578 | 167.8* | 4.2 | 1605 | 4952*
O=C(CSc1ccsc1[N+](=O)[O-])N1CCN(c2ccccn2)CC1 | 6.6 | 1636 | 2.1 | 4.0 | 1640 | 1901
CCn1c(SCc2nc(-c3ccc(OC)c(OC)c3)no2)nnc1-c1cccs1 | 7.5 | 1659 | 5.2 | 2.4 | . | .
CC1CCc2c(sc3nc(SCC(=O)NCc4ccco4)nc(N)c23)C1 (configuration not stated) | 13.8 | 1582 | 20.8* | 4.2 | . | .
COC(=O)c1ccc(COC(=O)c2ccc(S(=O)(=O)N3CCC(C)CC3)cc2)o1 | 6.7 | 1607 | 21.4* | 7.2 | . | .
N#Cc1cc2c(nc1SCc1ccccc1)CCC2 | 12.8 | 1654 | 85.1* | 7.8 | . | .
COc1ccc(O)c(C(=O)c2cc(C#N)c(=O)n(Cc3ccccc3)c2)c1 | 1.6 | 1613 | 11.1 | 5.5 | 1633 | 1656
Cc1ccc(-n2c(-c3nn(C)cc3Cl)n[nH]c2=S)cc1 | 6.5 | 1643 | 4.1 | 8.1 | 1528 | 1918
COc1ccc(OCC(=O)NC(=S)Nc2ccc3c4c(cccc24)CC3)cc1 | 2.6 | 1730 | 7.5 | 12.5 | 2132* | 2059
Cc1noc(C)c1COC(=O)C(c1ccccc1)c1ccccc1 | 6.3 | 1702 | -0.4 | 8.1 | 1571 | 1564

Compound activity deposited in PubChem by The Scripps Research Institute Molecular Screening Center.
